Test results as given in the supplement of paper PMC6411743.
± gives the standard deviation of the averaged measurements. Of roughly 5,400 targets only a part is listed; those with the largest changes were picked by preference.

Compound: Nc1nc2c(ncn2[C@@H]2O[C@H](COP(=O)(O)OP(=O)(O)OP(=O)(O)O)[C@@H](O)[C@H]2O)c(=O)[nH]1 [guanosine triphosphate]
Assay: NP40-soluble protein abundance relative to vehicle (solubility fold change) (ratio); higher = more soluble protein in presence of GTP
Experimental: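 Solubility proteome profiling in Jurkat crude lysate. Lysate was treated with Mg-GTP (0.1-10 mM) for 10 min at room temperature and 3 min at 37 °C, then solubilised with 0.8% NP40 and benzonase, followed by ultracentrifugation. Proteins were quantified by TMT10 LC-MS/MS; the value is the NP40-soluble abundance relative to the NP40-processed vehicle, from 3 independent experiments.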

Chain of UniProt P48634 (P48634 whole entry): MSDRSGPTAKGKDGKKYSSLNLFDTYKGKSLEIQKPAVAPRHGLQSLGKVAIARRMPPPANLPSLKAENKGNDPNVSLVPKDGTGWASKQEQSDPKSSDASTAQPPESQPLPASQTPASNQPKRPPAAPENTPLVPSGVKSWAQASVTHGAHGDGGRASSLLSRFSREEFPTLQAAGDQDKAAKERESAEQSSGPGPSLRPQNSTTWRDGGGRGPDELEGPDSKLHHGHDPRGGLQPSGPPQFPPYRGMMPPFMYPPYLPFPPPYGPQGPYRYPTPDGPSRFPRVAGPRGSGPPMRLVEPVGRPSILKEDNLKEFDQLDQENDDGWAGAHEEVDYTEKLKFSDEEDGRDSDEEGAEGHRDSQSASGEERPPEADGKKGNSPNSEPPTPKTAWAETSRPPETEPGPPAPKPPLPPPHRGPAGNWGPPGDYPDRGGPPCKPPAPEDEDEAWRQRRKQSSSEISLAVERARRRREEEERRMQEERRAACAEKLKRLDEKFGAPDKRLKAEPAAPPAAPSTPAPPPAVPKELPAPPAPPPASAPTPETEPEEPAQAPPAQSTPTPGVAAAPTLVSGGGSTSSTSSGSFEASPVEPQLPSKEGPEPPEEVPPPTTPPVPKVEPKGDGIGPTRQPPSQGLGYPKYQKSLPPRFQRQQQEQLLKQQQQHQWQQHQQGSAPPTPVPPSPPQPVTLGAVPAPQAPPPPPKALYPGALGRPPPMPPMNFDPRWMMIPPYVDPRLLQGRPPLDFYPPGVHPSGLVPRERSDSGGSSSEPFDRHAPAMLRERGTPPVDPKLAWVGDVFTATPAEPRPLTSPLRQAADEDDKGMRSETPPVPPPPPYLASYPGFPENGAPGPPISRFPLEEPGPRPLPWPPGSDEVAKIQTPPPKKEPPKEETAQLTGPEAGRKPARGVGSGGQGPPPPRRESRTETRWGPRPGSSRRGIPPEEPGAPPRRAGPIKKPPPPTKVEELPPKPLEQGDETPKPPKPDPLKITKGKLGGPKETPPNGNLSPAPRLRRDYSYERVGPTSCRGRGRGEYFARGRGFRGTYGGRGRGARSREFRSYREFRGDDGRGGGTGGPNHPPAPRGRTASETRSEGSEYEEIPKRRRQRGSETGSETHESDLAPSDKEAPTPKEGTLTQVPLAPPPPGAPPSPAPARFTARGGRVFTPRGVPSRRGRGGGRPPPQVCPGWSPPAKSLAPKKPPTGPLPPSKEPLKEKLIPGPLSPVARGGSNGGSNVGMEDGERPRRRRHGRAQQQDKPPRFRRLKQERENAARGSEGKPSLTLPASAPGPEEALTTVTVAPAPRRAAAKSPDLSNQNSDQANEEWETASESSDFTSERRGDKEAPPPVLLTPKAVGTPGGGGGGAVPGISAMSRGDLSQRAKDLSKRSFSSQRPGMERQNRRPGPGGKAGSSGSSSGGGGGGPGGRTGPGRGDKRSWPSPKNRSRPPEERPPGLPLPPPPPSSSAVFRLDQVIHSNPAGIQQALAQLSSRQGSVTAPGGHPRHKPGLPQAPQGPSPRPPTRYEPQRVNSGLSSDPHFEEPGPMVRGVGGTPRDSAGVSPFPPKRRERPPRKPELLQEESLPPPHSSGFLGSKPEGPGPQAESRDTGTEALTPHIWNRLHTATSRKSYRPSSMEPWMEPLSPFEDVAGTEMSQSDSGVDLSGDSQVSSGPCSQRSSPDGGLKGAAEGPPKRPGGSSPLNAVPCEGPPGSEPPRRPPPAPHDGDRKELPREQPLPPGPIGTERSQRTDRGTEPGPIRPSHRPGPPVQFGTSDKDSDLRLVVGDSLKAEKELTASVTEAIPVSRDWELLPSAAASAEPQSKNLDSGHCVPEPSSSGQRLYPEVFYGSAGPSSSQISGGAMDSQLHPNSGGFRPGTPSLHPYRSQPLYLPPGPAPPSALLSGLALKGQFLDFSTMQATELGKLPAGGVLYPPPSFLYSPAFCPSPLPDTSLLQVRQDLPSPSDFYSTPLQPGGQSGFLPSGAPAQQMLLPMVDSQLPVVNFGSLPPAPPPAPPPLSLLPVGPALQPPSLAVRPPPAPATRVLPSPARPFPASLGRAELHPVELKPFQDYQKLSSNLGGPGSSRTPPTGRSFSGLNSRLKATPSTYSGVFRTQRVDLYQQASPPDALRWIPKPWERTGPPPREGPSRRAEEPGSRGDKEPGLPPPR
Chain of UniProt P54577 (P54577 whole entry): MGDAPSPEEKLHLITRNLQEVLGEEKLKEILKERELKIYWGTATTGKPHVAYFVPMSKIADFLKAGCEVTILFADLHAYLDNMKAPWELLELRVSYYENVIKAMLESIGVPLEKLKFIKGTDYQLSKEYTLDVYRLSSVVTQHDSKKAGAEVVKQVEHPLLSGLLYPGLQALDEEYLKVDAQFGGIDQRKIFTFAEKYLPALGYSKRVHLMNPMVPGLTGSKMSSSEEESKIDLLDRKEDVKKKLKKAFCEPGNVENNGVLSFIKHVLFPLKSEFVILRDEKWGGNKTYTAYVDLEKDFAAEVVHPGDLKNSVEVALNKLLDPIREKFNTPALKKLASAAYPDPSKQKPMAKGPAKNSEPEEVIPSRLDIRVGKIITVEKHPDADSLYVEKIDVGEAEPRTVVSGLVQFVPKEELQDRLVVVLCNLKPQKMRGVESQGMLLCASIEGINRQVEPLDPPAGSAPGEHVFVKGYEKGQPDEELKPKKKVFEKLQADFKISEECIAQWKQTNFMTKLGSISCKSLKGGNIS
Chain of UniProt O75531 (O75531 whole entry): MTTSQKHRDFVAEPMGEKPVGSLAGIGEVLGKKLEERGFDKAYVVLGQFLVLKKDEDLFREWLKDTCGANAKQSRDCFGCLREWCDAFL
Chain of UniProt O75582 (O75582 whole entry, looked up, one chain of several): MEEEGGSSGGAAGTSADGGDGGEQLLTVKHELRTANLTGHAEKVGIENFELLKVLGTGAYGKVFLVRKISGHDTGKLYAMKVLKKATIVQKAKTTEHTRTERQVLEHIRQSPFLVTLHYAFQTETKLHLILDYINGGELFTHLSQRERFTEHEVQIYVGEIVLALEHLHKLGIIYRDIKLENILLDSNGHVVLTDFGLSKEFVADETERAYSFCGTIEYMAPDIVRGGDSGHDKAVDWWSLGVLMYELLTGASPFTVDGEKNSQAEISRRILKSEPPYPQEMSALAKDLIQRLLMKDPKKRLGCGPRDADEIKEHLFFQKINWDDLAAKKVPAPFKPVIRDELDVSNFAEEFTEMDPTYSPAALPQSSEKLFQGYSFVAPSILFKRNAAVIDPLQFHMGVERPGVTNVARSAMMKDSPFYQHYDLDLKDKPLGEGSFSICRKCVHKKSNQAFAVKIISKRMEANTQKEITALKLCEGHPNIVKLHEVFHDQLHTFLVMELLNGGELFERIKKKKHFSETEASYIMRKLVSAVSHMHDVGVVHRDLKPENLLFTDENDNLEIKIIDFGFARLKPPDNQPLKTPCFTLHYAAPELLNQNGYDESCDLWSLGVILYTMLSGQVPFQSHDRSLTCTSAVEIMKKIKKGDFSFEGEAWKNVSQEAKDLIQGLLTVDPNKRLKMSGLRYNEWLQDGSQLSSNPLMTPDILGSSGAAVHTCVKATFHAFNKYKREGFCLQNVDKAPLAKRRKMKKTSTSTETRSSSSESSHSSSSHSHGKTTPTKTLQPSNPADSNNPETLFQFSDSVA
Chain of UniProt P27540 (P27540 whole entry): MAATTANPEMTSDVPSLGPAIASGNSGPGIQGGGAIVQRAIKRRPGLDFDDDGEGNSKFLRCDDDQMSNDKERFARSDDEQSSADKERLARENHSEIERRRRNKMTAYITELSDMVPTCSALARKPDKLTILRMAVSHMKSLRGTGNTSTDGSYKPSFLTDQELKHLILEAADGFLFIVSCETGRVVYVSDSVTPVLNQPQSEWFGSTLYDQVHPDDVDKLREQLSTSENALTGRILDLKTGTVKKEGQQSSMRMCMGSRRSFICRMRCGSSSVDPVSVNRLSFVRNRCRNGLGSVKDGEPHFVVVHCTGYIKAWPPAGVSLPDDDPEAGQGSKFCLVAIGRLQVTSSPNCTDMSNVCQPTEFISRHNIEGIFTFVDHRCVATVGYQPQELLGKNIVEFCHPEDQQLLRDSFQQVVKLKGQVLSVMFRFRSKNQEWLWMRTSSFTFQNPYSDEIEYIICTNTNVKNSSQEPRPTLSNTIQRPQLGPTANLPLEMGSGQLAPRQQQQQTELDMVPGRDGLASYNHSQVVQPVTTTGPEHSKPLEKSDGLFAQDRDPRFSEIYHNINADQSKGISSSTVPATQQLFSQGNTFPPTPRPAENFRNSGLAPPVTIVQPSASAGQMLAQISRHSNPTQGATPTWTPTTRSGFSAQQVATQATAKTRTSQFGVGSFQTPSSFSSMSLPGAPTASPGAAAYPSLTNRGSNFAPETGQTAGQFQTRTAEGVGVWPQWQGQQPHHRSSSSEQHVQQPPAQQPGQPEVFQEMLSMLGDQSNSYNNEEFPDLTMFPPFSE

Target	NP40-soluble protein abundance (concentration: 0.1mM)	NP40-soluble protein abundance (concentration: 0.5mM)	NP40-soluble protein abundance (concentration: 1mM)	NP40-soluble protein abundance (concentration: 2mM)	NP40-soluble protein abundance (concentration: 4mM)	NP40-soluble protein abundance (concentration: 6mM)	NP40-soluble protein abundance (concentration: 8mM)	NP40-soluble protein abundance (concentration: 10mM)
YARS (UniProt P54577)	0.952 ± 0.037	0.969 ± 0.029	0.92 ± 0.042	0.878 ± 0.048	0.864 ± 0.061	0.874 ± 0.048	0.872 ± 0.043	0.849 ± 0.066
UniProt P48634|P48634-2|P48634-3	1.07 ± 0.034	1.06 ± 0.0091	1.19 ± 0.1	1.27 ± 0.03	1.42 ± 0.062	1.52 ± 0.096	1.7 ± 0.19	1.84 ± 0.28
UniProt O75582|A0A0A0MQV2	1.05 ± 0.079	1.06 ± 0.059	0.965 ± 0.044	0.965 ± 0.068	0.979 ± 0.083	0.965 ± 0.056	0.934 ± 0.031	0.912 ± 0.044
BANF1 (UniProt O75531)	1.42 ± 0.34	2.98 ± 1.1	5.2 ± 3	5.54 ± 3.3	5.21 ± 3.3	5.08 ± 3	4.35 ± 2	5.71 ± 3.2
UniProt P27540|P27540-2|P27540-4	0.978 ± 0.071	0.957 ± 0.12	0.957 ± 0.027	0.982 ± 0.11	1.02 ± 0.023	0.961 ± 0.055	0.961 ± 0.059	0.927 ± 0.027
